{"source": "paper PMC11006913", "experiment_in_all_cases": "PBM; 200 nM protein, PBS", "conditions_in_all_cases": "dsDNA, one strand shown", "key": {"[1]": {"target": "HOXB4 (Homo sapiens, UniProt P17483 148-234)", "sequence (P17483 148-234)": "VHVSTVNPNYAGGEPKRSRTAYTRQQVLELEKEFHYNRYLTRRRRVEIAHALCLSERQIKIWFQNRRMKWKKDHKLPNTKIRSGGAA"}, "[2]": {"target": "HOXB4 (Homo sapiens, UniProt P17483 148-234, V174I)", "sequence (P17483 148-234 V174I)": "as the sequence (P17483 148-234) above, with V27I counted along it"}, "[3]": {"target": "MSX2 (Homo sapiens, UniProt P35548 130-214, R199I)", "sequence (P35548 130-214 R199I)": "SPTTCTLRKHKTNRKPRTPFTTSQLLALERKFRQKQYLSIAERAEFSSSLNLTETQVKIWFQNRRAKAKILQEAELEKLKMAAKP"}, "[4]": {"target": "MSX2 (Homo sapiens, UniProt P35548 130-214)", "sequence (P35548 130-214)": "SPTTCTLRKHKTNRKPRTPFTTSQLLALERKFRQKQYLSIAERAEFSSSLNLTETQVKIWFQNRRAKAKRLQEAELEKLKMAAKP"}, "[5]": {"target": "PROP1 (Homo sapiens, UniProt O75360 56-141)", "sequence (O75360 56-141)": "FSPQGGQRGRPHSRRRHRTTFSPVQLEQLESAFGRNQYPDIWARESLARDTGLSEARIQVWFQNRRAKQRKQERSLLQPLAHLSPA"}, "[6]": {"target": "PROP1 (Homo sapiens, UniProt O75360 56-141, R99H)", "sequence (O75360 56-141 R99H)": "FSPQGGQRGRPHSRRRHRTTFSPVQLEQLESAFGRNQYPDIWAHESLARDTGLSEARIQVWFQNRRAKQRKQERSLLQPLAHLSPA"}, "[7]": {"target": "PROP1 (Homo sapiens, UniProt O75360 56-141, F88S)", "sequence (O75360 56-141 F88S)": "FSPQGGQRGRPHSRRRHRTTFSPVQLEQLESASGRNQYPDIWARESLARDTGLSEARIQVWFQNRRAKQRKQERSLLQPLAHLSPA"}, "[8]": {"target": "MSX2 (Homo sapiens, UniProt P35548 130-214, F161Y)", "sequence (P35548 130-214 F161Y)": "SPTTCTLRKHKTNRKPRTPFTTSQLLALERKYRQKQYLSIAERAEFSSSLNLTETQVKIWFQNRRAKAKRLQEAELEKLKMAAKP"}, "[9]": {"target": "ALX1 (Homo sapiens, UniProt Q15699 118-204, L144V)", "sequence (Q15699 118-204 L144V)": "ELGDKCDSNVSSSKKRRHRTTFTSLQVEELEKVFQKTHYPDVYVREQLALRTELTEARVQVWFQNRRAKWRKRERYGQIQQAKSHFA"}, "[10]": {"target": "ALX1 (Homo sapiens, UniProt Q15699 118-204, L144R)", "sequence (Q15699 118-204 L144R)": "as the sequence (Q15699 118-204 L144V) above, with V27R counted along it"}, "[11]": {"target": "VAX1 (Homo sapiens, UniProt Q5SQQ9 86-172)", "sequence (Q5SQQ9 86-172)": "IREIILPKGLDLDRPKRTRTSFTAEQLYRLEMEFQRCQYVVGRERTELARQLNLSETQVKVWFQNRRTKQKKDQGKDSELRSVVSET"}, "[12]": {"target": "VAX1 (Homo sapiens, UniProt Q5SQQ9 86-172, T142I)", "sequence (Q5SQQ9 86-172 T142I)": "as the sequence (Q5SQQ9 86-172) above, with T57I counted along it"}, "[13]": {"target": "ALX1 (Homo sapiens, UniProt Q15699 118-204)", "sequence (Q15699 118-204)": "as the sequence (Q15699 118-204 L144V) above, with V27L counted along it"}, "[14]": {"target": "VAX1 (Homo sapiens, UniProt Q5SQQ9 86-172, K157R)", "sequence (Q5SQQ9 86-172 K157R)": "as the sequence (Q5SQQ9 86-172) above, with K72R counted along it"}, "[15]": {"target": "ALX3 (Homo sapiens, UniProt O95076 139-225, N203Q)", "sequence (O95076 139-225 N203Q)": "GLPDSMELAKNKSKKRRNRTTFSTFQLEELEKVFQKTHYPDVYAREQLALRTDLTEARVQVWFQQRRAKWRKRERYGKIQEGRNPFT"}, "[16]": {"target": "HOXD13 (Homo sapiens, UniProt P35453 263-343, T313R)", "sequence (P35453 263-343 T313R)": "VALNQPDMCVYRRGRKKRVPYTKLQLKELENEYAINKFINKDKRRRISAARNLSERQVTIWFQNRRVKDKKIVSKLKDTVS"}, "[17]": {"target": "HOXD13 (Homo sapiens, UniProt P35453 263-343)", "sequence (P35453 263-343)": "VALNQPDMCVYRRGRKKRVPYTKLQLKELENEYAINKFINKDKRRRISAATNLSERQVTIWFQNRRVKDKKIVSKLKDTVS"}, "[18]": {"target": "ALX3 (Homo sapiens, UniProt O95076 139-225)", "sequence (O95076 139-225)": "as the sequence (O95076 139-225 N203Q) above, with Q65N counted along it"}, "[19]": {"target": "ALX3 (Homo sapiens, UniProt O95076 139-225, L168Q)", "sequence (O95076 139-225 L168Q)": "as the sequence (O95076 139-225 N203Q) above, with L30Q, Q65N counted along it"}, "[20]": {"target": "HOXD13 (Homo sapiens, UniProt P35453 263-343, T313A)", "sequence (P35453 263-343 T313A)": "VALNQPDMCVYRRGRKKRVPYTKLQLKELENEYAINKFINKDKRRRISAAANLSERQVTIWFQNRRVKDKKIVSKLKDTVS"}, "[21]": {"target": "ALX3 (Homo sapiens, UniProt O95076 139-225, L168V)", "sequence (O95076 139-225 L168V)": "as the sequence (O95076 139-225 N203Q) above, with L30V, Q65N counted along it"}, "[22]": {"target": "ALX3 (Homo sapiens, UniProt O95076 139-225, N203S)", "sequence (O95076 139-225 N203S)": "as the sequence (O95076 139-225 N203Q) above, with Q65S counted along it"}}}
{"sequence": "AATGTACC", "values": [{"measurement": "binding signal", "setting": "[1]", "value": "10.2 upbm affinity estimate (log intensity, higher = more binding, comparable within an allelic series)"}, {"measurement": "binding signal", "setting": "[2]", "value": "10.3 upbm affinity estimate (log intensity, higher = more binding, comparable within an allelic series)"}]}
{"sequence": "ATTAGTTG", "values": [{"measurement": "binding signal", "setting": "[1]", "value": "11.2 upbm affinity estimate (log intensity, higher = more binding, comparable within an allelic series)"}, {"measurement": "binding signal", "setting": "[2]", "value": "11.5 upbm affinity estimate (log intensity, higher = more binding, comparable within an allelic series)"}]}
{"sequence": "GAACATAA", "values": [{"measurement": "binding signal", "setting": "[1]", "value": "10.5 upbm affinity estimate (log intensity, higher = more binding, comparable within an allelic series)"}, {"measurement": "binding signal", "setting": "[2]", "value": "10.7 upbm affinity estimate (log intensity, higher = more binding, comparable within an allelic series)"}]}
{"sequence": "CTGGCGAC", "values": [{"measurement": "binding signal", "setting": "[1]", "value": "7.56 upbm affinity estimate (log intensity, higher = more binding, comparable within an allelic series)"}, {"measurement": "binding signal", "setting": "[2]", "value": "7.45 upbm affinity estimate (log intensity, higher = more binding, comparable within an allelic series)"}]}
{"sequence": "GCAATTTA", "values": [{"measurement": "binding signal", "setting": "[1]", "value": "11.5 upbm affinity estimate (log intensity, higher = more binding, comparable within an allelic series)"}, {"measurement": "binding signal", "setting": "[2]", "value": "11.7 upbm affinity estimate (log intensity, higher = more binding, comparable within an allelic series)"}]}
{"sequence": "CGGGCTGC", "values": [{"measurement": "binding signal", "setting": "[1]", "value": "7.97 upbm affinity estimate (log intensity, higher = more binding, comparable within an allelic series)"}, {"measurement": "binding signal", "setting": "[2]", "value": "7.82 upbm affinity estimate (log intensity, higher = more binding, comparable within an allelic series)"}, {"measurement": "binding signal", "setting": "[3]", "value": "9.39 upbm affinity estimate (log intensity, higher = more binding, comparable within an allelic series)"}, {"measurement": "binding signal", "setting": "[4]", "value": "9.57 upbm affinity estimate (log intensity, higher = more binding, comparable within an allelic series)"}, {"measurement": "binding signal", "setting": "[5]", "value": "6.7 upbm affinity estimate (log intensity, higher = more binding, comparable within an allelic series)"}, {"measurement": "binding signal", "setting": "[6]", "value": "6.83 upbm affinity estimate (log intensity, higher = more binding, comparable within an allelic series)"}, {"measurement": "binding signal", "setting": "[7]", "value": "6.68 upbm affinity estimate (log intensity, higher = more binding, comparable within an allelic series)"}, {"measurement": "binding signal", "setting": "[8]", "value": "9.57 upbm affinity estimate (log intensity, higher = more binding, comparable within an allelic series)"}]}
{"sequence": "CGGGAAAG", "values": [{"measurement": "binding signal", "setting": "[1]", "value": "7.44 upbm affinity estimate (log intensity, higher = more binding, comparable within an allelic series)"}, {"measurement": "binding signal", "setting": "[2]", "value": "7.56 upbm affinity estimate (log intensity, higher = more binding, comparable within an allelic series)"}, {"measurement": "binding signal", "setting": "[9]", "value": "6.35 upbm affinity estimate (log intensity, higher = more binding, comparable within an allelic series)"}, {"measurement": "binding signal", "setting": "[10]", "value": "6.49 upbm affinity estimate (log intensity, higher = more binding, comparable within an allelic series)"}, {"measurement": "binding signal", "setting": "[11]", "value": "7.08 upbm affinity estimate (log intensity, higher = more binding, comparable within an allelic series)"}, {"measurement": "binding signal", "setting": "[12]", "value": "7.2 upbm affinity estimate (log intensity, higher = more binding, comparable within an allelic series)"}, {"measurement": "binding signal", "setting": "[13]", "value": "6.44 upbm affinity estimate (log intensity, higher = more binding, comparable within an allelic series)"}, {"measurement": "binding signal", "setting": "[14]", "value": "7.08 upbm affinity estimate (log intensity, higher = more binding, comparable within an allelic series)"}]}
{"sequence": "CGGGATGC", "values": [{"measurement": "binding signal", "setting": "[1]", "value": "7.47 upbm affinity estimate (log intensity, higher = more binding, comparable within an allelic series)"}, {"measurement": "binding signal", "setting": "[2]", "value": "7.57 upbm affinity estimate (log intensity, higher = more binding, comparable within an allelic series)"}, {"measurement": "binding signal", "setting": "[9]", "value": "6.54 upbm affinity estimate (log intensity, higher = more binding, comparable within an allelic series)"}, {"measurement": "binding signal", "setting": "[10]", "value": "6.46 upbm affinity estimate (log intensity, higher = more binding, comparable within an allelic series)"}, {"measurement": "binding signal", "setting": "[13]", "value": "6.51 upbm affinity estimate (log intensity, higher = more binding, comparable within an allelic series)"}]}
{"sequence": "CTCCCGGC", "values": [{"measurement": "binding signal", "setting": "[1]", "value": "7.38 upbm affinity estimate (log intensity, higher = more binding, comparable within an allelic series)"}, {"measurement": "binding signal", "setting": "[2]", "value": "7.56 upbm affinity estimate (log intensity, higher = more binding, comparable within an allelic series)"}, {"measurement": "binding signal", "setting": "[15]", "value": "7.65 upbm affinity estimate (log intensity, higher = more binding, comparable within an allelic series)"}, {"measurement": "binding signal", "setting": "[16]", "value": "9.46 upbm affinity estimate (log intensity, higher = more binding, comparable within an allelic series)"}, {"measurement": "binding signal", "setting": "[17]", "value": "9.39 upbm affinity estimate (log intensity, higher = more binding, comparable within an allelic series)"}, {"measurement": "binding signal", "setting": "[18]", "value": "7.57 upbm affinity estimate (log intensity, higher = more binding, comparable within an allelic series)"}, {"measurement": "binding signal", "setting": "[19]", "value": "7.75 upbm affinity estimate (log intensity, higher = more binding, comparable within an allelic series)"}, {"measurement": "binding signal", "setting": "[20]", "value": "9.4 upbm affinity estimate (log intensity, higher = more binding, comparable within an allelic series)"}, {"measurement": "binding signal", "setting": "[21]", "value": "7.74 upbm affinity estimate (log intensity, higher = more binding, comparable within an allelic series)"}, {"measurement": "binding signal", "setting": "[22]", "value": "7.67 upbm affinity estimate (log intensity, higher = more binding, comparable within an allelic series)"}]}
{"sequence": "GGAGTAAA", "values": [{"measurement": "binding signal", "setting": "[1]", "value": "9.68 upbm affinity estimate (log intensity, higher = more binding, comparable within an allelic series)"}, {"measurement": "binding signal", "setting": "[2]", "value": "9.73 upbm affinity estimate (log intensity, higher = more binding, comparable within an allelic series)"}]}
{"sequence": "ACTATATG", "values": [{"measurement": "binding signal", "setting": "[1]", "value": "9.48 upbm affinity estimate (log intensity, higher = more binding, comparable within an allelic series)"}, {"measurement": "binding signal", "setting": "[2]", "value": "9.35 upbm affinity estimate (log intensity, higher = more binding, comparable within an allelic series)"}]}
{"sequence": "AATAGCCA", "values": [{"measurement": "binding signal", "setting": "[1]", "value": "10.2 upbm affinity estimate (log intensity, higher = more binding, comparable within an allelic series)"}, {"measurement": "binding signal", "setting": "[2]", "value": "10.3 upbm affinity estimate (log intensity, higher = more binding, comparable within an allelic series)"}]}
{"sequence": "CCAGTTGC", "values": [{"measurement": "binding signal", "setting": "[1]", "value": "7.75 upbm affinity estimate (log intensity, higher = more binding, comparable within an allelic series)"}, {"measurement": "binding signal", "setting": "[2]", "value": "7.61 upbm affinity estimate (log intensity, higher = more binding, comparable within an allelic series)"}]}
{"sequence": "CGCCGTGC", "values": [{"measurement": "binding signal", "setting": "[1]", "value": "7.83 upbm affinity estimate (log intensity, higher = more binding, comparable within an allelic series)"}, {"measurement": "binding signal", "setting": "[2]", "value": "7.83 upbm affinity estimate (log intensity, higher = more binding, comparable within an allelic series)"}]}
{"sequence": "AGAAATAA", "values": [{"measurement": "binding signal", "setting": "[1]", "value": "10.1 upbm affinity estimate (log intensity, higher = more binding, comparable within an allelic series)"}, {"measurement": "binding signal", "setting": "[2]", "value": "10.1 upbm affinity estimate (log intensity, higher = more binding, comparable within an allelic series)"}]}
{"sequence": "CACGTGCG", "values": [{"measurement": "binding signal", "setting": "[1]", "value": "7.64 upbm affinity estimate (log intensity, higher = more binding, comparable within an allelic series)"}, {"measurement": "binding signal", "setting": "[2]", "value": "7.71 upbm affinity estimate (log intensity, higher = more binding, comparable within an allelic series)"}]}
{"sequence": "CGCCGACG", "values": [{"measurement": "binding signal", "setting": "[1]", "value": "7.65 upbm affinity estimate (log intensity, higher = more binding, comparable within an allelic series)"}, {"measurement": "binding signal", "setting": "[2]", "value": "7.86 upbm affinity estimate (log intensity, higher = more binding, comparable within an allelic series)"}]}
{"sequence": "AGACCCGA", "values": [{"measurement": "binding signal", "setting": "[1]", "value": "7.82 upbm affinity estimate (log intensity, higher = more binding, comparable within an allelic series)"}, {"measurement": "binding signal", "setting": "[2]", "value": "7.69 upbm affinity estimate (log intensity, higher = more binding, comparable within an allelic series)"}]}
